Reference: PubChem BioAssay AID720519 (National Center for Advancing Translational Sciences (NCATS), 2013)
Results filed as inconclusive are left out. A number with no mark means an inactive call. The source made the active and inactive calls. The call rests on the fitted dose curve; in most records, active means well fitted activation curve with a large enough effect; inconclusive means small, poorly fitted or top-dose-only effect; inactive means flat fitted curve, though single readings scatter.

assay: qHTS for Inhibitors of Cell Surface uPA Generation: Confirmatory Assay for Cherry-picked Compounds; settings: cell surface uPA activity generation, qHTS confirmation; series mostly up to 115 µM; inhibition: at the top concentration; on inhibition: 0% is about no effect
Method in brief: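 RAW 264.7 cells at 4000/well, incubated overnight, then treated with compounds. After 24 h at 37 C, viability was read by ATPlite luminescence. An increase in signal indicates blocked uPA-dependent LF entry.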
Potency means the concentration at half of the fitted maximal effect.

Compound	inhibition	Potency
CCOC(=O)CN1C(=O)N[C@@H](c2ccccc2)C(C(C)=O)=C1C	0.539%	–
O=c1[nH]c2ccccc2cc1CN(CC1CCCO1)S(=O)(=O)c1ccccc1 (centres undefined)	-0.407%	–
COc1ccc(C2=NOC(CNC(N)=S)C2)cc1 (centres undefined)	-3.56%	–
CC(C)N1CCc2c(sc(NC(=O)CCc3ccccc3)c2C(N)=O)C1	6.59%	–
O=C1CC(/C=C/c2ccc(Cl)cc2)=Nc2ccccc2N1	-2.63%	–
Cc1ccc(C(=O)COc2cc(O)c3c(=O)cc(-c4ccccc4)oc3c2)cc1	-1.83%	–
Cc1ccc(Nc2cc(C)c3ccc(O)cc3n2)cc1C	–	6.56 µM (active)
COc1ccc(C(c2sc3nc(C)nn3c2O)N2CCC(C(N)=O)CC2)cc1OC (centres undefined)	-3.21%	–
NC(=O)c1cc2ccncc2c2ccccc12	-1.41%	–
Cc1ccc(Nc2nc(Cl)c(C=O)s2)cc1	-3.05%	–
CCS(=O)c1scc(-c2ccc(Cl)cc2)c1C#N (centres undefined)	-3.68%	–
Cc1ccc(OCc2cc(C(=O)N(C)Cc3cc(C4CC4)n[nH]3)no2)cc1C	-3.14%	–
COc1ccc(N2CCN(C(=O)COc3ccc4c(C)c(C)c(=O)oc4c3C)CC2)cc1	-1.45%	–
O=C(O)CCc1nn2c3ccccc3n(CC(=O)O)c2nc1=O	-3.3%	–
O=C(Nc1c(C(=O)O)oc2ccc(Br)cc12)c1ccccc1	-3.83%	–
Cc1ccnc(NC(=O)CCNS(=O)(=O)c2ccc(C)c(C)c2)c1	-1.55%	–
O=C(Cc1ccccc1)Nc1ccc(NC(=O)c2ccccc2)c(Cl)c1	-1.87%	–
COc1ccc([C@H]2[C@H](C(=O)OC(C)(C)C)N3N=Cc4ccccc4C3C23C(=O)c2ccccc2C3=O)cc1OC (some centres undefined)	-3.34%	–
Cn1cc(SCC(=O)Nc2nccs2)c2ccccc21	-2.65%	–
N#CCC(=O)N/N=C/c1ccc(OCC(=O)Nc2ccc(F)cc2)cc1	1.17%	–

Compound	inhibition	Potency
O=C(NC1CC1)C1CCCN(C(=O)NC2CCCCC2)C1 (centres undefined)	-1.77%	–
CCOC(=O)Oc1c(OC)cc(C(=O)O[C@@H]2C[C@@H]3CN4CCc5c([nH]c6cc(OC)ccc56)[C@H]4C[C@@H]3[C@H](C(=O)OC)[C@H]2OC)cc1OC	-2%	–
CC1(C)C([N+](=O)[O-])C(c2ccc(F)cc2)NC(c2ccc(F)cc2)C1[N+](=O)[O-] (centres undefined)	6.56%	–
COC(=O)COc1cc2ccccc2cc1C(=O)Nc1ccccc1	-0.876%	–
Cc1cc(/C=N/NC(=O)c2ccccc2F)c(C)n1-c1ccccc1	-1.81%	–
CC1(C)CC(=O)C([N+](=O)[O-])=C(NCCCC(=O)O)C1	1.47%	–
O=C(COC(=O)C1CC2C=CC1C2)NCc1ccccc1Cl (centres undefined)	1.24%	–
COc1cc(CCC(=O)OCC(=O)Nc2ccc(C)cc2Br)cc(OC)c1OC	-1.75%	–
C=CCn1c(=O)c(C(=O)NCCc2ccc(Cl)cc2)c(O)c2cc(OC)c(OC)cc21	-0.658%	–
O=C(c1cc(COc2ccc(F)cc2Cl)on1)N1CCCCCC1	-1.5%	–
COc1ccc(S(=O)(=O)N2CCN(Cc3ccccc3)CC2)c(C)c1	-3.46%	–
CC1CN(C(=O)CCC(=O)NCc2ccccc2)c2ccccc2S1 (centres undefined)	0.274%	–
COc1ccccc1C(=O)NCc1ccccc1	-2.97%	–
O=C(NNC(=O)c1ccc2ccccc2c1)Nc1ccc(F)cc1	3.61%	–
COc1ccc(-n2nnnc2SCC(=O)Nc2nnc(C)s2)cc1	-0.694%	–
O=C(COc1cc2oc(=O)cc(-c3ccccc3)c2cc1Cl)NC(Cc1c[nH]c2ccc(O)cc12)C(=O)O (centres undefined)	0.485%	–
COC(C[C@H](O)[C@H](C)[C@@H](O)COCc1ccccc1)OC	-2.54%	–
CC(C)(C)C(=O)NCCc1nc2ccccc2n1CC(=O)c1ccc(Cl)cc1	-2.45%	–
CCOc1ccc(C2(C)CC(=O)N(C)C2=O)cc1 (centres undefined)	-2.12%	–
